From PubChem BioAssay
The list is not random: actives were taken first. Their share in the collection is about 10%.
VP16 counter: Gal4-VP16 reporter inhibition counter-screen; Drosophila S2 Gal4-VP16 UAS-luciferase, luminescence, 20 h; Potency, µM (titrated, usually from 53.6 µM), actives largely listed as inhibitors; hit rate 3.5% among 310,000; AID 2546;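 note: Gal4-VP16 expression switched on by copper sulfate through the metallothionein promoter; nearly all actives have a fitted effect of over 50% in size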
SW480 rereplic: inducers of DNA re-replication in SW480 colon cancer cells. hit rate 1.8% among 340,000. Potency, µM (top dose mostly 46.1 µM), hits mostly activators. SW480 DNA re-replication, Hoechst DNA content imaging, 48 h; note: nearly all actives have a fitted effect of over 55% in size
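Image-based read-out: total Hoechst fluorescence of nuclei (405 nm excitation, 500-530 nm emission), with hits raising the fraction of high-intensity nuclei. SW480 colon cells incubated 48 hr with compounds at 37 C.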
MCF10A rereplic: induces DNA re-replication in MCF 10a normal breast cells. MCF 10A DNA re-replication, Hoechst nuclear intensity, 48 h. Potency, µM (highest dose often 46.1 µM), hits mostly activators. hit rate 2.9% among 350,000. AID 624296; note: nearly all actives have a fitted effect of over 50% in size
RORgamma inh: ROR gamma (mouse) transcription inhibition | P51450 | Drosophila S2 Gal4-RORgamma UAS-luciferase reporter, 20 h | Potency, µM (top dose mostly 53.6 µM), usual class: inhibitors | hit rate 5.4% among 310,000 | AID 2551; note: nearly all actives have a fitted effect of over 60% in size
Target sequence (P51450 whole entry, looked up, the tested form may be a part): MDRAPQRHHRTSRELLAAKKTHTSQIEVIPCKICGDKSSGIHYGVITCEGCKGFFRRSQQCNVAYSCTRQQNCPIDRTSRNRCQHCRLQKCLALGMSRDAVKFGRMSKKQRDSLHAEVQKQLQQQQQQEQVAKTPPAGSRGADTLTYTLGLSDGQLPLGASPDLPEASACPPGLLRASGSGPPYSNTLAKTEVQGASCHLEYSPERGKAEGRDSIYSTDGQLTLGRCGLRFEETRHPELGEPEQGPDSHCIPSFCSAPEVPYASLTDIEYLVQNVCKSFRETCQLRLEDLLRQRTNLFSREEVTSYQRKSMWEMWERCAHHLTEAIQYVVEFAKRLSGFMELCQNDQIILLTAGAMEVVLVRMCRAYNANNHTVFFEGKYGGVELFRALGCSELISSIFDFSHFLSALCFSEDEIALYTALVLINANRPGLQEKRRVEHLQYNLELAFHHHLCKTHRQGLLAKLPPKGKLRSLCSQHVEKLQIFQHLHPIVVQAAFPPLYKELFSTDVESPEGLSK
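Read-out: Photinus luciferase luminescence; inhibitors lower reporter signal. Insect Schneider cells with Gal4-ROR gamma fusion under metallothionein promoter, UAS reporter; 700 uM final copper sulfate induction, 20 hr, ambient temperature.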
KB-V1 cytotox: KB-V1 MDR subline cytotoxicity. KB-V1 MDR cells viability, CellTiter-Glo, 72 h. Potency, µM (titrated, usually from 46.1 µM), actives largely listed as cytotoxic. hit rate 3.4% among 400,000. AID 1347076; note: nearly all actives have a fitted effect of over 60% in size
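KB-V1 MDR subline cells in DMEM (phenol-red free, 10% FBS) exposed to compounds in qHTS concentration series for 72 h at 37 degrees C. Viability read by CellTiter-Glo luminescence; concentration-effect curves fitted after normalization and correction.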
KB-3-1 tox: kills parental KB-3-1 adenocarcinoma cells | KB-3-1 viability, CellTiter-Glo ATP luminescence, 72 h | Potency, µM (top dose mostly 46.1 µM), actives largely listed as cytotoxic | hit rate 1.4% among 400,000 | AID 1347075; note: nearly all actives have a fitted effect of over 60% in size
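Cytotoxicity measured as CellTiter-Glo luminescence after 72 h at 37 C. Compound titrations were pinned onto drug-naive KB-3-1 parental adenocarcinoma cells grown in DMEM with 10% FBS, and normalized data fitted to concentration-response curves.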
Numbers stand for hits; [ ] = another dose, or the depositor's remark. Calls come from the whole dose curve; as a rule, active = well fitted curve in the direction sought with a large enough effect; inconclusive = small, poorly fitted or top-dose-only effect, or another doubt; inactive = no such curve, though single readings can be large; an effect the other way counts as inactive or inconclusive.

Screening CN(C)c1ccc(N=C/C=C2\N(C)c3ccccc3C2(C)C)cc1 returned VP16 counter inactive, SW480 rereplic inactive, MCF10A rereplic inconclusive, RORgamma inh inactive, KB-V1 cytotox inconclusive and KB-3-1 tox inconclusive.
`COc1ccc(CNC(=O)c2cc(C3CC3)nc3c2cnn3C(C)C)cc1` gave SW480 rereplic inactive, MCF10A rereplic inactive, KB-V1 cytotox inactive and KB-3-1 tox inactive.
Screening O=C(c1ccc2c(=O)n(Cc3ccco3)c(=S)[nH]c2c1)N1CCN(c2ccccc2)CC1 returned VP16 counter inactive, SW480 rereplic inactive, MCF10A rereplic inactive, RORgamma inh inconclusive, KB-V1 cytotox inactive and KB-3-1 tox inactive.
Screening CC(C)c1ccc(NC(=O)C2(C)Cc3c(-c4ccc(N(C)C)cc4)ccnc3O2)cc1 (stereo not given) returned KB-V1 cytotox inactive and KB-3-1 tox inactive.
For N#Cc1ccc(-c2cccs2)nc1SCc1ccc(Cl)cc1Cl the results were KB-V1 cytotox inactive and KB-3-1 tox inactive.
For O=C(NC(=S)Nc1ccc(Br)cn1)c1cccs1 the results were VP16 counter 8.91µM, SW480 rereplic inactive, MCF10A rereplic inactive, RORgamma inh 2.24µM, KB-V1 cytotox inactive and KB-3-1 tox inactive.
Screening COc1ccc(S(=O)(=O)N(C)C)cc1NC(=O)CN1CCN(C(=O)C2CC2)CC1 returned SW480 rereplic inactive, MCF10A rereplic inactive, KB-V1 cytotox inactive and KB-3-1 tox inconclusive.
For Cn1c(=O)c2c(nc(NCc3ccc4c(c3)OCO4)n2Cc2ccccc2F)n(C)c1=O the results were VP16 counter 17.8µM, SW480 rereplic inactive, MCF10A rereplic inactive, RORgamma inh inactive, KB-V1 cytotox inconclusive and KB-3-1 tox inconclusive.
Cc1c(Cl)c([N+](=O)[O-])nn1CCCC(=O)Nc1cc(Oc2ccccc2)cc([N+](=O)[O-])c1 was read as VP16 counter inactive, SW480 rereplic inactive, MCF10A rereplic inactive, RORgamma inh inconclusive, KB-V1 cytotox inconclusive and KB-3-1 tox inactive.
For COc1ccc(-c2nnc3ccc(SC(C(C)=O)C(C)=O)nn23)cc1OC the results were VP16 counter inactive, SW480 rereplic inactive, MCF10A rereplic inconclusive, RORgamma inh inactive, KB-V1 cytotox inactive and KB-3-1 tox inactive.
For COc1ccc2c(c1)c1c(c(=O)n(-c3ccc(OC)c(OC)c3)c(=O)n1Cc1ccc(F)cc1)n2C the results were KB-V1 cytotox inactive and KB-3-1 tox inconclusive.
Cn1c(CCc2nc3ccccc3[nH]2)nnc1SCC#N was read as VP16 counter inconclusive, SW480 rereplic inactive, MCF10A rereplic inactive, RORgamma inh 14µM, KB-V1 cytotox inactive and KB-3-1 tox inconclusive.
For Cc1cc(C)n(-c2ccc(C(=O)Nc3ccc(S(=O)(=O)NCc4ccco4)cc3)cc2)n1 the results were VP16 counter 15.8µM, SW480 rereplic inactive, MCF10A rereplic inactive, RORgamma inh inconclusive, KB-V1 cytotox inactive and KB-3-1 tox inconclusive.
Screening CC(=O)n1cc(CO)c2ccccc21 returned VP16 counter inactive, SW480 rereplic inactive, MCF10A rereplic inactive, RORgamma inh inactive, KB-V1 cytotox inactive and KB-3-1 tox inactive.
For COC(=O)[C@@]12C[C@@H](CC(=O)NCc3ccccc3)C(=O)N(Cc3cccc4ccccc34)C1=CCC(C)(C)C2 the results were KB-V1 cytotox inconclusive and KB-3-1 tox inactive.
`S=C1Cc2ccccc2N1` gave VP16 counter inactive, SW480 rereplic inconclusive, MCF10A rereplic inconclusive, RORgamma inh inconclusive, KB-V1 cytotox inconclusive and KB-3-1 tox 5.8µM.
CCOC(=O)N/N=C1\CC(C)CC(C)(C)C1 (stereo not given) was read as VP16 counter inactive, SW480 rereplic inactive, MCF10A rereplic inactive, RORgamma inh inactive, KB-V1 cytotox inconclusive and KB-3-1 tox inactive.
Screening CCCCNc1nc(N)nc(-c2cc(Cl)ccc2O)n1 returned VP16 counter inactive, SW480 rereplic inconclusive, MCF10A rereplic 21µM, RORgamma inh inactive, KB-V1 cytotox 12µM and KB-3-1 tox inconclusive.
CC(=O)NC1=C(N(C)C2CCS(=O)(=O)C2)C(=O)c2ccccc2C1=O (stereo not given) was read as VP16 counter 7.9µM, SW480 rereplic inconclusive, MCF10A rereplic inconclusive, RORgamma inh 2.5µM, KB-V1 cytotox inactive and KB-3-1 tox inactive.
COc1cccc2cc(C(C)N(CCCN3CCOCC3)C(=S)Nc3cc(C)ccc3C)oc12 (stereo not given) was read as VP16 counter inactive[10 µM], SW480 rereplic inactive, MCF10A rereplic inactive, RORgamma inh 11.2µM, KB-V1 cytotox inactive and KB-3-1 tox inactive.
Screening COc1ccc(OC)c(CN2CCN(S(=O)(=O)c3ccccc3)CC2)c1 returned SW480 rereplic inactive, MCF10A rereplic inactive, KB-V1 cytotox inactive and KB-3-1 tox inactive.
Screening c1ccc(CN2CCN(c3nc(NCc4ccco4)c4ccccc4n3)CC2)cc1 returned VP16 counter inconclusive, SW480 rereplic inconclusive, MCF10A rereplic inconclusive, RORgamma inh inconclusive, KB-V1 cytotox 3.7µM and KB-3-1 tox inconclusive.
Screening C=CCn1c(SCc2ccc(C(=O)Nc3ccccc3)cc2)nnc1-c1ccccc1 returned VP16 counter inactive, SW480 rereplic inactive, MCF10A rereplic inactive, RORgamma inh inconclusive, KB-V1 cytotox 2.59µM and KB-3-1 tox inactive.
Screening Fc1ccc(NC(=S)NN=C2CCCCCC2)cc1 returned VP16 counter 18µM, SW480 rereplic inactive, MCF10A rereplic inactive, RORgamma inh 4.5µM, KB-V1 cytotox inactive and KB-3-1 tox inactive.
Screening O=C(NNC(=O)c1ccccc1O)c1ccc(Cl)cc1 returned VP16 counter inconclusive, SW480 rereplic inconclusive, MCF10A rereplic inactive, RORgamma inh 8.9µM, KB-V1 cytotox inconclusive and KB-3-1 tox inconclusive.
Screening COc1ccc2c(C)c(CCC(=O)NCc3ccccc3OC)c(=O)oc2c1 returned KB-V1 cytotox inactive and KB-3-1 tox inactive.
Screening CCC(=NCCc1c(C)[nH]c2ccc(OC(F)(F)F)cc12)C1=C(O)CC(c2ccccc2)CC1=O (stereo not given) returned VP16 counter inactive, SW480 rereplic 11.6µM, MCF10A rereplic inconclusive, RORgamma inh inactive, KB-V1 cytotox 2.91µM and KB-3-1 tox 4.11µM.
Cc1cc(C)n(Cc2ccc(NC(=O)c3ccc(COc4ccccc4Br)cc3)cc2)n1 was read as VP16 counter inconclusive, SW480 rereplic inactive, MCF10A rereplic inactive, RORgamma inh inactive, KB-V1 cytotox 2.6µM and KB-3-1 tox 16µM.
`CC(=O)c1ccc(Sc2nnnn2-c2ccccc2)c([N+](=O)[O-])c1` gave VP16 counter 11µM, SW480 rereplic inconclusive, MCF10A rereplic inconclusive, RORgamma inh 8.9µM, KB-V1 cytotox inconclusive and KB-3-1 tox inconclusive.
O=C(O)CCCCCN1C(=O)c2ccc(C(=O)O)cc2C1=O was read as VP16 counter inactive, SW480 rereplic inactive, MCF10A rereplic 14.6µM, RORgamma inh inactive, KB-V1 cytotox inactive and KB-3-1 tox inactive.
`O=C(NCCOc1ccccc1)c1cc(C(=O)NCCOc2ccccc2)cc([N+](=O)[O-])c1` gave VP16 counter inactive, SW480 rereplic inconclusive, MCF10A rereplic inactive, RORgamma inh inconclusive, KB-V1 cytotox 3.7µM and KB-3-1 tox inconclusive.
For O=C(CN1C(=O)COc2ccccc21)N(Cc1ccc2c(c1)OCO2)CC1CCCO1 (stereo not given) the results were VP16 counter inactive, SW480 rereplic inactive, MCF10A rereplic inconclusive, RORgamma inh inactive[10 µM], KB-V1 cytotox 4.1µM and KB-3-1 tox inactive.
COc1ccc(COC[C@H](C)[C@H](O[Si](C)(C)C)[C@@H](C)[C@H]2OC(=O)[C@H]2C)cc1 was read as VP16 counter inactive and RORgamma inh inactive.
